Measurements published in PubChem BioAssay (NCATS).
Results filed as inconclusive are left out. The source made the active and inactive calls. Unless noted, calls come from the whole dose curve; as a rule, active = well fitted curve in the direction sought with a large enough effect; inconclusive = small, poorly fitted or top-dose-only effect, or another doubt; inactive = no such curve, though single readings can be large; an effect the other way counts as inactive or inconclusive.

Legend:
[1] = SW1088 Cancer Cell Toxicity qHTS against the NCATS CANVASS Library (AID 1347350)
Outline: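 Per well, 1000 cells; exposure 72 h with compound at 11 final concentrations; readout CellTiter-Glo luminescence.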

[2] = HEK-293 Cancer Cell Toxicity qHTS against the NCATS CANVASS Library (AID 1347355)
Outline: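 Toxicity was measured as CellTiter-Glo luminescence after 72 h exposure to an 11-point compound series. Compound was added to 1000 cells/well 4 h after seeding.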

[3] = SDT Cancer Cell Toxicity qHTS against the NCATS CANVASS Library (AID 1347365)
Outline: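 Cytotoxicity taken from CellTiterGlo ATP luminescence after 72 hr at 37C, 5% CO2. Canine glioma line SDT, 500 cells/well, treated at 11 concentrations; bortezomib dose series as control.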

[4] = G06 Cancer Cell Toxicity qHTS against the NCATS CANVASS Library (AID 1347368)
Outline: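 Viability measured by CellTiterGlo ATP luminescence after 72 hr at 37C, 5% CO2. Canine G06 glioma cells plated at 500/well. Compounds tested as 11-point qHTS titrations.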

[5] = MCF7 Cancer Cell Toxicity qHTS against the NCATS CANVASS Library (AID 1347369)
Outline: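 This 72 hr qHTS scored MCF7 viability by CellTiterGlo luminescence, with 500 cells/well; bortezomib titration ran as control.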

[6] = qHTS for ATAD5 Antagonist screened against the NCATS CANVASS Library (AID 1347370)
Outline: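 Compounds (11-point) co-dosed with 10 µM 5-FUrd for 16 h at 37 °C onto HEK293T-ATAD5 luciferase reporter cells. Viability measured by CellTiter-Fluor fluorescence, then ATAD5 reporter signal by luminescence.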

[7] = qHTS for Hypoxia signaling pathway (HIF-1) agonists against the NCATS CANVASS Library (AID 1347375)
Outline: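 Beta-lactamase reporter under HRE control in ME-180 cells; compounds (11-point qHTS series) added after 5 hrs plating, then 17 hrs at 37C. FRET substrate read after 2 hr; same-well CellTiter-Glo luminescence gave viability and normalization.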

[8] = DH5-alpha competent E. coli microbial cell viability qHTS against the NCATS CANVASS Library (AID 1347377); conditions: outcome: at 46.1 µM (top of the series)
Outline: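 Bacterial viability as ATP-dependent luminescence (BacTiter-Glo), read after overnight 37 °C exposure of DH5-alpha competent E. coli to compounds in 11-point titration.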

[9] = qHTS for Inflammasome Signaling Inhibitors: IL-1-beta AlphaLISA screen against the NCATS CANVASS Library (AID 1347379)
Outline: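 Secreted IL-1B from human THP-1 cells quantified by AlphaLISA 16 hr after compound addition (final up to 57.5 uM). A 1 hr compound pretreatment preceded inflammasome activation with 250 ng/mL LPS plus 1.25 mM ATP (final).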

[10] = qHTS for Antimalaria activity screened against the NCATS CANVASS Library (AID 1347380)
Outline: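 SYBR Green fluorescence at 485/535 nm was read 18 hr after lysis. This followed a 72 hr incubation at 37C in 5% O2, 5% CO2 of Dd2-infected erythrocytes (0.3% parasitemia, 2.5% final hematocrit) with compounds titrated over 11 concentrations.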

[11] = qHTS for Activators of p53 Stress Response Pathway screened against the NCATS CANVASS Library (AID 1347388)
Outline: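 Beta-lactamase reporter driven by p53 response elements in HCT-116 cells, read as the 460 nm/530 nm emission ratio after CCF4 loading, following 16 h of exposure to an 11-point series. Cell viability was measured in the same wells by CellTiter-Glo luminescence.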

[12] = Secretion counterscreen for inhibitors of the SERCaMP assay screened against the NCATS CANVASS Library (AID 1347390)
Outline: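 Natural products are titrated in an 11-point series up to 77 uM onto SH-SY5Y-GLuc STOP cells for 20 h. Secreted reporter activity is measured as coelenterazine-driven luminescence, with Brefeldin A on each plate.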

[13] = qHTS for inhibitors of ER calcium dysfunction: SERCaMP assay screened against the NCATS CANVASS Library (AID 1347393)
Outline: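 Thapsigargin-induced ER calcium depletion drives GLuc-SERCaMP secretion from SH-SY5Y cells; compounds given 16 h beforehand were scored by lowered coelenterazine luminescence after 4 h challenge.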

[14] = qHTS for inhibitors of Rabies Virus screened against the NCATS CANVASS Library (AID 1347402; calls by dose curve)
[15] = AP1 Signaling Pathway (AID 357; active = well fitted curve in either direction with a large enough effect, not every such curve was filed as active)
Outline: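 Cells are seeded overnight, exposed to compound titrations and an EC50 level of EGF for 5 hours at 37 °C, then loaded with CCF4 dye for 2.5 hours. Beta-lactamase activity under the AP-1 element is read as a blue/green ratio.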

[16] = target: Cytochrome P450 1A2 (Homo sapiens) (UniProt P05177); experiment: p450-cyp1a2 (AID 410; calls by dose curve)
Outline: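 Luminescent demethylation readout: Luciferin-ME (100uM, equal to Km) turned over by 20nM CYP1A2 for 60 min at room temperature after NADPH regeneration addition, following 10 min compound preincubation. Normalization used 57 uM furafylline as full inhibition.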

[17] = NFAT Signaling Pathway (AID 444; active = well fitted curve in either direction with a large enough effect, not every such curve was filed as active); conditions: Jurkat NFAT-bla M1, carbachol, beta-lactamase ratio, 5 h; at 17.2 µM (top of the series)
Outline: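 Read-out: CCF4 FRET ratio (460 nm/530 nm) after 1 h RT dye loading, used for %activity and AC50 from titration series. Cells: Jurkat NFAT-β-lactamase/M1 line, treated with compound plus 1 uM carbachol for 5 h, 37 °C.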

[18] = target: Cytochrome P450 3A4 (Homo sapiens) (UniProt P08684); experiment: qHTS Assay for Inhibitors and Substrates of Cytochrome P450 3A4 (AID 884)
Outline: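 Luminescent readout of luciferin produced by CYP3A4 (20 nM) dealkylation of Luciferin-PPXE, 25 uM (its KM). NADPH-driven reaction ran 60 min at RT after 10 min compound preincubation; data scaled to 57 uM ketoconazole as 100% inhibition.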

[19] = target: Cytochrome P450 3A4 (Homo sapiens) (UniProt P08684); experiment: qHTS Assay for Activators of Cytochrome P450 3A4 (AID 885)
Outline: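 Human CYP3A4 dealkylates Luciferin-PPXE to luciferin, which luciferase detection converts to light. Substrate was at its KM (25uM), buffer 200mM KPO4, reaction 60 min at RT.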

Sequence of Cytochrome P450 3A4 (Homo sapiens) (P08684 whole entry, looked up): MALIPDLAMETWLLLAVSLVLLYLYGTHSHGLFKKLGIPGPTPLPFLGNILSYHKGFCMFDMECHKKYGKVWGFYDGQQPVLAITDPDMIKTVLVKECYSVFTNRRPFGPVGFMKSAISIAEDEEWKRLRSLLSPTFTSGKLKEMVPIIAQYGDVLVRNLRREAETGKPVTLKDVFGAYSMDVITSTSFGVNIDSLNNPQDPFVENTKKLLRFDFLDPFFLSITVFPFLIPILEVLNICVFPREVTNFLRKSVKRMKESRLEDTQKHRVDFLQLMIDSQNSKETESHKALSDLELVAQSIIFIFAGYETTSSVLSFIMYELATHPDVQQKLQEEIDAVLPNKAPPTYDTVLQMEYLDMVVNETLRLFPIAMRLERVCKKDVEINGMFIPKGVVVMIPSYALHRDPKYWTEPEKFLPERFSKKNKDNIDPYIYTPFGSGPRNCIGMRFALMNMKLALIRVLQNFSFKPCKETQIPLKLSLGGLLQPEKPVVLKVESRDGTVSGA
Sequence of Cytochrome P450 1A2 (Homo sapiens) (P05177 whole entry, looked up): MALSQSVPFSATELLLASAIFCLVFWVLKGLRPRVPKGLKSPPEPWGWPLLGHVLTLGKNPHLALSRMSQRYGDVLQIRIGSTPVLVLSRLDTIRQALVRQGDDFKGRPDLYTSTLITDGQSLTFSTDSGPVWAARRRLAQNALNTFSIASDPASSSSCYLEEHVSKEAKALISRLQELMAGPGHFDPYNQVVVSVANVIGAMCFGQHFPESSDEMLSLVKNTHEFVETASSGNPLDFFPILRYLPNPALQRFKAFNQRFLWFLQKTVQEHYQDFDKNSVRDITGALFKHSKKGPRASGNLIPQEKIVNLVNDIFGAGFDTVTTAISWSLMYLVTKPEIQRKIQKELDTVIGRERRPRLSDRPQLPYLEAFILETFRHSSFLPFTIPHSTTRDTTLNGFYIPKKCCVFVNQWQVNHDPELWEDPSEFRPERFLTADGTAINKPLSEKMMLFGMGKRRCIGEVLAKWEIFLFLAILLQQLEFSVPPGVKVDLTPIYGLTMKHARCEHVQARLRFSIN

CCC[C@H]1CC[C@H]2[C@H](C)CCC[C@H]2N1
inactive: Potency [1] | Potency [2] | Potency [3] | Potency [4] | Potency [5] | Potency [6] | Potency [7] | outcome [8] | Potency [9] | Potency [10] | Potency [11] | Potency [12] | Potency [13] | outcome [14]

O=C(O)c1ccccc1-c1c2cc(Br)c(=O)cc-2oc2[c]([Hg])c(O)c(Br)cc12
active: Potency [16] 15.8 µM | Potency [18] 25.1 µM
inactive: outcome [15] | activity change, negative = inhibition [17] -24.9% | Potency [19]

CCCCC[C@@H]1OC(=O)[C@@H](C)N(C)C(=O)[C@H](CCCCC)OC(=O)C(C)N(C)C(=O)[C@H](CCCCC)OC(=O)[C@@H](C)N(C)C(=O)[C@H](CCCCC)OC(=O)C(C)N(C)C1=O (stereo not given in full)
inactive: Potency [7] | outcome [8] | Potency [11] | Potency [12]
active: Potency [1] 6.68 µM | Potency [2] 4.18 µM | Potency [3] 16.6 µM | Potency [4] 18.7 µM

CO[C@@H](/C=C/CC/C=C/C(=O)O)[C@@H](O)[C@H](C)[C@@H](O)/C(C)=C/[C@H](C)C(=O)CCCC1CC(=O)NC(=O)C1
inactive: Potency [1] | Potency [2] | Potency [3] | Potency [4] | Potency [5] | Potency [6] | Potency [7] | outcome [8] | Potency [9] | Potency [11] | Potency [12] | Potency [13] | outcome [14]

CC(C)(C)NC[C@@H](O)COc1cccc2[nH]c(C#N)cc12
inactive: Potency [19]

C[C@]12CC(O)C3[C@@H](CCC4C[C@@H](O)CC[C@@]43CO)[C@@]1(O)CCC2C1=CC(=O)OC1 (stereo not given in full)
active: Potency [3] 2.64 µM
inactive: Potency [1] | Potency [2] | Potency [5] | Potency [6] | Potency [7] | Potency [9] | Potency [10] | Potency [11] | Potency [12] | Potency [13] | outcome [14]

CC(C)C[C@H]1C(=O)N2CCCC2[C@]2(O)O[C@](NC(=O)[C@@H]3C=C4c5cccc6[nH]cc(c56)CC4N(C)C3)(C(C)C)C(=O)N12 (stereo not given in full)
inactive: Potency [19]
active: Potency [18] 1 µM

O=C1Nc2ccccc2C2(CCN(CCc3ccc(C(F)(F)F)cc3)CC2)O1
inactive: Potency [18]
active: Potency [19] 7.94 µM

CCN1C[C@]2(C)CC[C@H](O)[C@]34C1C(C[C@H]23)[C@@]12CC[C@H](CC14)[C@](O)(COC(=O)c1ccc(OC)c(OC)c1)[C@H]2O (stereo not given in full)
active: Potency [13] 10.8 µM
inactive: Potency [1] | Potency [5] | Potency [6] | Potency [7] | outcome [8] | Potency [9] | Potency [10] | Potency [11] | Potency [12] | outcome [14]

CO[C@H](c1ccccc1)[C@H]1NC(=O)C(C)NC(=O)C(C[C@@H](C)CO)N(C)C(=O)[C@@H](C(O)c2cn(C(C)(C)C3CO3)c3ccccc23)NC(=O)C(C(C)C=C(C)C)NC(=O)C(CC(C)C)N(C)C(=O)C(C(C)C)NC1=O (stereo not given in full)
inactive: Potency [1] | Potency [5] | Potency [6] | Potency [7] | outcome [8] | Potency [11] | Potency [12] | outcome [14]
active: Potency [10] 0.292 µM

O=C(c1ccccc1O)c1[nH]c(Cl)c(Cl)c1-n1c(C(=O)c2ccccc2O)cc(Cl)c1Cl
inactive: Potency [13]
active: Potency [1] 0.749 µM | Potency [2] 4.18 µM | Potency [3] 2.35 µM | Potency [4] 5.9 µM | Potency [9] 15.3 µM | Potency [10] 0.472 µM | Potency [12] 19.3 µM
